# Calb FLC = C. albicans growth modulation with fluconazole. C. albicans CaCi-2 (fluconazole-resistant clinical isolate) + fluconazole, Alamar Blue growth, 48 h. growth inhibition, % (no concentration beside the values). actives 0.57% (n = 300,000). AID 1979;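 active = growth inhibition above about 58% in most replicates, limit read from the data, passing the limit was not always enough; inconclusive = exactly half the replicates above a set limit; inactive = most replicates below a set limit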;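 note: all wells also contain fluconazole at 8 µg/ml as a sub-toxic cotreatment; 0% = median of DMSO wells and 100% = median of geldanamycin control wells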
# Beta apoptosis = beta cell apoptosis inhibition; INS-1E cytokine-induced death, ATP luminescence, 48 h; percent of positive-control rescue, neutral wells zero; protection from apoptosis, % (no concentration beside the values); actives 0.8% (n = 300,000); AID 435005;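 active = Every replicate reaches about 75%, or at least half do and their mean reaches it too, limit read from the data; inconclusive = At least half of replicates reach the limit but their mean does not; inactive = Under half of replicates reach the limit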;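 note: 0% = cytokine-treated negative control wells and 100% = positive control rescue; higher means more ATP so stronger rescue from cytokine killing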
# PP1 inh = counter-screen for PP5 inhibitors: inhibitors of human PP1-alpha | purified PP1alpha, OMFP fluorescence | actives 0.9% (n = 320,000) | AID 2235 | inhibition, % at 6.7 µM | P62136;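 active = inhibition above the mean inhibition of all tested compounds plus 3 SD, computed separately for each screening campaign, cut at about 15% in these data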
# CSC inhib = cancer stem cell inhibition | cancer stem cell-like cells viability, luminescence | inhibition, % at 7.5 µM | actives 1.1% (n = 300,000) | AID 2717; in the data active = inhibition above about 75%; inconclusive = no clear call, values can overlap the other calls; tested in HMLE shEcad cells
# Mdm2 MdmX PPI = human Mdm2/MdmX binding inhibition; O15151+Q00987; SaOS-2 split-luciferase Mdm2/MdmX complementation, luminescence; inhibition, % at 8 µM; actives 3% (n = 330,000);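 active = inhibition of at least 50% at 8 µM in the primary screen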
# Target sequence (O15151 whole entry, looked up): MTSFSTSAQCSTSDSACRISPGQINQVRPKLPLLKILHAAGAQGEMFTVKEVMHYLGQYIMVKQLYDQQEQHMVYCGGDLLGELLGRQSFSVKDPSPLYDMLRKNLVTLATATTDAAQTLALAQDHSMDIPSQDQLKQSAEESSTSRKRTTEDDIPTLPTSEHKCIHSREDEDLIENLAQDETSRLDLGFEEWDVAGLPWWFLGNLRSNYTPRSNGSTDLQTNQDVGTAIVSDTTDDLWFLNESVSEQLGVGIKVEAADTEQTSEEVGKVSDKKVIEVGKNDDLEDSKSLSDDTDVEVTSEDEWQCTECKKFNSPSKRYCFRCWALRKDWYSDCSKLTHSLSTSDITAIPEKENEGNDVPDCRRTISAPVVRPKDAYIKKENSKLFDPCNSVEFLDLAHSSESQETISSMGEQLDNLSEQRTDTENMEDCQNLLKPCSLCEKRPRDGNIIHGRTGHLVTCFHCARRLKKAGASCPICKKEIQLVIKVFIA
# Target sequence (Q00987 whole entry, looked up): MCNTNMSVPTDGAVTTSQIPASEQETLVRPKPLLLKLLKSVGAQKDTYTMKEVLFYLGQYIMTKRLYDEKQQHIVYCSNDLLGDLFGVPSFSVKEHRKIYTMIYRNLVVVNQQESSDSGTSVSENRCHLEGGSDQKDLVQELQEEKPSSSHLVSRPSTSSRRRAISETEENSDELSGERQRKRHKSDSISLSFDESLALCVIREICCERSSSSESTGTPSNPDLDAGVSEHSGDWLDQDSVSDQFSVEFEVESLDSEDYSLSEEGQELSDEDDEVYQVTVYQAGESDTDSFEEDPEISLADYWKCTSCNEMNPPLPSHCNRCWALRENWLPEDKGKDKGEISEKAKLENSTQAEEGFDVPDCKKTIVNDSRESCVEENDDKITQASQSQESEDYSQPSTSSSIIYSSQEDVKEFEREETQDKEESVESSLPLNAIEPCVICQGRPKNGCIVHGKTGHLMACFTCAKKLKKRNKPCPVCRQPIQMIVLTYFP
# PP5 primary = blocks human protein phosphatase 5 activity; purified PP5c, OMFP substrate fluorescence; inhibition, % at 6.7 µM; actives 0.18% (n = 320,000);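 active = inhibition above the campaign's mean inhibition across all tested compounds plus 3 SD, cut at about 9.5% in these data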;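 note: 0% = DMSO only and 100% = 100 µM cantharidin control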
# * marks the source's active call; other numbers are inactive results; ? = inconclusive; . = not tested or not shown. Rows were chosen to be rich in hits. Some 4.9% of all compounds tested hit in one or more screens of this group.
SMILES,Calb FLC,Beta apoptosis,PP1 inh,CSC inhib,Mdm2 MdmX PPI,PP5 primary
CC1(C)CN(c2ccccc2)N(C(=O)c2ccc(C#N)cc2)C1=O,85.0*,-11.2,-6.8,90.7*,6.9,1.9
CCOc1ccc(NC(=O)CCC(=O)N/N=C/c2ccc3c(c2)OCO3)cc1,110.7*,-6.6,2.5,-1.8,22.5,0.8
O=C(NCCC1CCCCN1S(=O)(=O)c1cccs1)C(=O)Nc1cccc(F)c1 (configuration not stated),9.7,-5.6,0.5,5.6,7.6,-0.2
c1cncc(CNc2ncnc3ccc(-c4ccc5c(c4)OCO5)cc23)c1,.,-6.5,.,.,-8.1,.
CC1CCCCC12NC(=O)N(CC(=O)OCC(=O)NC(=O)c1ccccc1)C2=O (configuration not stated),.,-0.2,2.3,10.4,-3.3,0.7
CC(=O)Nc1ccc(-c2csc(NC(=O)Cc3ccccc3F)n2)cc1,-0.3,-4.3,-0.2,90.0*,-8.9,2.3
C=CCN(CC=C)Cc1c(O)ccc2c(=O)c(-c3ccccc3)coc12,94.0*,2.7,-8.4,-8.7,7.2,0.8
CCc1cc2c(=O)nc3n(c2s1)Cc1ccccc1/C3=C(/O)c1ccccc1Cl,-4.7,89.2*,-4.8,.,46.9,1.2
O=C(Nc1ccccc1)N1CCC(n2c(=O)[nH]c3ccccc32)CC1,8.2,-4.5,-2.7,-10.9,-22.2,-0.3
COc1ccc(-c2csc(-c3ccc(O)cc3)n2)cc1,-7.3,6.2,-1.5,89.9*,-25.6,2.2
CCOc1cc(C(=O)NCc2ccccc2)ccc1OCC(=O)N1CCOCC1,97.9*,1.9,-1.5,.,1.6,-5.0
CC(=O)c1sc(NC(=O)C=C(C)C)nc1C,63.4,1.0,0.8,.,-9.0,-0.8
CC(=O)c1ccc(O)c(CSC2=NCCS2)c1,33.0,-3.3,-1.0,3.8,-28.4,-0.1
CCOC(=O)c1cc(-c2ccc(N3CCOCC3)cc2)nn1-c1ccc(F)cc1F,-1.8,-9.6,16.7*,0.9,-4.9,3.2
COc1cc(C(=O)OC2CC3CCC2(C)C3(C)C)ccc1OC(C)=O (configuration not stated),-1.1,.,-0.9,81.3*,-5.4,2.7
Cc1cc(C)c(Cc2c(C)nc3c(C(=O)NCc4ccco4)cnn3c2C)c(C)c1,24.0,31.4,11.1,30.9,18.7,3.6
O=[N+]([O-])c1ccc(/C=C/c2ccc3cccc([N+](=O)[O-])c3n2)cc1,-0.2,4.8,7.3,7.8,1.6,-6.6
Brc1ccc(CSc2nnc(-c3cnccn3)n2Cc2ccco2)cc1,99.0*,-9.1,-0.9,23.7,12.4,-0.6
CC1CCC2C(=O)N(c3ccc(NC4CCCCC4)c([N+](=O)[O-])c3)C(=O)C2C1 (configuration not stated),-2.7,-2.3,-0.8,76.1*,-7.0,0.5
O=C(CNC(=O)c1ccc([N+](=O)[O-])cc1)N/N=C\c1ccc(OC(=O)c2ccccc2)cc1,-3.1,3.2,16.0*,2.2,-0.1,-0.8
O=C(NCCC1=CCCCC1)c1c(O)nc2ccccn2c1=O,1.8,-1.8,15.4*,-0.6,32.8,2.2
C/C(=N\NC(=O)c1nnn(-c2nonc2N)c1-c1cccs1)c1ccc(O)cc1,0.9,-3.0,-0.6,-4.1,-4.7,1.0
COC(=O)c1ccc(NC(=O)c2cccnc2)cc1,-2.6,109.6*,2.3,-16.4,-10.5,-1.8
CCC(CC)NC(=O)CN1CCN(S(=O)(=O)c2ccc(Br)s2)CC1,.,.,.,.,-4.6,.
O=C(Nc1ccccc1F)C1CCN(C(=O)NCc2ccccc2)CC1,1.9,-2.0,0.4,.,-16.6,2.6
SMILES,Calb FLC,Beta apoptosis,PP1 inh,CSC inhib,Mdm2 MdmX PPI,PP5 primary
Cc1ccc(O)c(C(=O)c2cc(C(=O)NCCc3ccccc3)c(=O)n(CCc3ccccc3)c2)c1,-3.8,-3.3,17.3*,4.4,48.5,3.6
O=C(N/N=C/c1ccc2c(c1)OCO2)c1ccc(COCC(F)(F)C(F)F)cc1,3.7,2.9,-2.0,82.6*,11.1,1.6
COc1ccccc1CN(C(=O)CCl)C(C(=O)NC1CCCCC1)c1ccncc1 (configuration not stated),.,-1.1,17.0*,-5.2,.,3.8
O=C(CSc1nnc(Cn2nnc3ccccc32)o1)N(Cc1ccc(Cl)cc1)c1ccccc1,-7.0,99.1*,-1.2,15.5,17.3,3.2
O=C(CCC1CCCN(C(=O)c2ccc3cc[nH]c3c2)C1)NCc1ccc(F)c(F)c1 (configuration not stated),-25.0,-10.0,-0.8,-7.2,-1.0,0.5
COc1cc2[nH]c(C(=O)N3CCc4ccccc43)cc2c(OC)c1OC,-3.1,10.9,-0.1,-3.1,-12.4,0.8
O=C(NCc1ccccc1CN1CCCC1)c1cccc(S(=O)(=O)N2CCOCC2)c1,.,-0.6,2.2,.,-2.2,2.1
Cc1[nH]n(-c2ccccc2)c(=O)c1C(=O)c1ccccc1,.,-5.0,-4.7,-0.9,1.2,-1.5
CCCn1c2ccccc2c2cnn(CC(=O)N3CCOCC3)c(=O)c21,0.5,-0.2,0.0,-2.0,15.1,0.3
O=C(/C=C/c1ccccc1)NCCc1c[nH]c2ccccc12,16.1,-7.0,-3.4,4.1,5.8,0.0
CC(=O)c1c(C)[nH]c(C(=O)OCc2cccc(Cl)c2)c1C,28.7,74.6*,-2.0,23.7,31.5,1.9
COc1cc(C(=O)NC(C(=O)Nc2cccc(C(C)=O)c2)C(C)C)cc(OC)c1OC (configuration not stated),1.3,-12.1,-3.4,-9.9,13.5,2.5
COc1ccc(/C=C2\C(=O)NC(=S)N2C(=O)c2ccc(C)cc2)cc1,-4.8,-9.3,15.7*,2.6,22.5,0.3
CSc1nnc2c3cc(F)ccc3n(Cc3ccccc3)c2n1,-7.1,1.8,-1.5,.,27.0,7.3
Cc1nc(NS(=O)(=O)c2ccc(Br)cc2)c2c3c(sc2n1)CCC3,92.2*,8.4,-0.2,-5.3,12.6,0.9
N#CCC(=O)Nc1ccc(C(=O)OCC(=O)Nc2ccc3ccccc3c2)cc1,.,-3.1,15.4*,.,-11.7,1.1
CCN(CC)c1ccc(/C=N/NC(=O)OC)c(O)c1,1.0,-10.3,0.7,-8.6,-17.0,-1.6
Clc1ccc2nnnc(-c3ccccc3)c2c1,51.7,99.1*,-0.7,98.6*,.,1.1
CCOc1cc(/C=N\O)cc(Cl)c1OCC,7.4,-5.4,4.7,23.1,5.2,3.5
CC(C)N1CCN(Cc2ccc(OC3CCCC3)cc2)CC1CCO (configuration not stated),-7.1,3.7,-0.7,?,17.5,-1.5
COc1ccc(Cl)cc1NC(=O)COC(=O)c1cc(NS(=O)(=O)c2cccs2)ccc1O,14.0,-4.4,3.0,16.2,17.0,3.1
COC(=O)C1=C(CCc2ccccc2)NC(=O)NC1c1ccc([N+](=O)[O-])cc1 (configuration not stated),-2.3,-8.1,0.2,-1.4,-8.9,1.0
CC1CN(c2nc3ccccc3nc2SCC(=O)Nc2ccc(F)cc2)CC(C)O1 (configuration not stated),5.7,4.3,3.3,-3.2,18.7,5.8
O=C(Nc1cc(-c2ccccc2)[nH]n1)c1ccc(Cl)cc1,-1.0,-0.8,17.4*,60.0,1.2,1.2
CC(OC(=O)c1oc2ccccc2c1COc1ccccc1)C(N)=O (configuration not stated),109.2*,.,2.3,-14.2,17.5,4.2

# Compound activity (PubChem)
